This passage reports growth inhibition results from PubChem BioAssay (NCI).

Structures are written as SMILES. About 79,000 compounds went through this panel and 15% of them were active in at least one assay; those are over-represented in the sample as a whole. Values without a mark were called inactive. The source made the active and inactive calls. Cut-off read from the data, not from the text of the source: active = growth inhibition above about 70%; inactive = the rest.

Experiment [1] can be described thus: NCI Yeast Anticancer Drug Screen. Data for the rad50 strain (AID 155).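 Note: 0% = growth of vehicle-only cultures of the same strain.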 The settings on record: S. cerevisiae rad50 strain growth inhibition, hits give high values. In outline: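 DNA repair mutant yeast, compound exposure, growth read-out; inhibition is taken relative to vehicle.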
Experiment [2] in a line: NCI Yeast Anticancer Drug Screen. Data for the mec2-1 strain (AID 157). The settings on record: S. cerevisiae mec2-1 strain, hits give high values. In outline:
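Each compound was tested on mec2-1 yeast, a strain altered in DNA damage repair or cell cycle control. Growth inhibition is reported relative to vehicle.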

A short description of experiment [3]: NCI Yeast Anticancer Drug Screen. Data for the sgs1 mgt1 strain (AID 161).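 Note: 0% = growth of cultures given vehicle only.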 The settings on record: S. cerevisiae sgs1 mgt1 strain, hits give high values. In outline:
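Genetically altered yeast, compound exposure, growth inhibition relative to vehicle.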

Experiment [4] is described as follows: NCI Yeast Anticancer Drug Screen. Data for the cln2 rad14 strain (AID 165).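 Note: 0% = growth equal to vehicle treated cultures.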 The settings on record: S. cerevisiae cln2 rad14 strain, hits give high values. In outline:
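Test compounds were added to cln2 rad14 yeast cultures; inhibition of growth was then determined by comparison with vehicle treatment.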

Experiment [5] is described as follows: NCI Yeast Anticancer Drug Screen. Data for the bub3 strain (AID 167). Particulars: S. cerevisiae bub3 mutant strain, hits give high values. In outline: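 In this screen, a yeast mutant lacking normal mitotic checkpoint function is challenged with compound. Relative growth versus vehicle gives the inhibition value.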
Experiment [6] is described as follows: NCI Yeast Anticancer Drug Screen. Data for the mlh1 rad18 strain (AID 175). The settings on record: S. cerevisiae mlh1 rad18 strain growth inhibition, hits give high values. In outline: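 Inhibition values reflect reduced growth of mutant yeast versus vehicle-treated controls following compound exposure; the mutations affect DNA damage repair.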
[7] abbreviates: at 5.0 µM (retest, dose inferred, filed as 0.5).
[8] abbreviates: at 50.0 µM (retest, dose inferred, filed as 5.0).

In the case of `C/C=C(\C)C(=O)OC1C(C)C2(O)C(C=C(CO)CC3(O)C(=O)C(C)=CC32)C2C(C)(C)C12OC(=O)CCCCCCCCC` (configuration not stated), the growth inhibition in experiment [1] (setting [7]) was 0%; in experiment [1] (setting [8]), 85% (active); in experiment [1] (at 50.0 µM) it was 79% (active); in experiment [2] (setting [7]), -3%; in experiment [2] (setting [8]), 90% (active); in experiment [2] (at 50.0 µM), 84.1% (active). Further, the growth inhibition is -15% in experiment [3] (setting [7]); 89% (active) in experiment [3] (setting [8]); 83.4% (active) in experiment [3] (at 50.0 µM); 24% in experiment [4] (setting [7]); 86% (active) in experiment [4] (setting [8]); 75.7% (active) in experiment [4] (at 50.0 µM). Further, the growth inhibition is 33% in experiment [5] (setting [7]); 89% (active) in experiment [5] (setting [8]); 80.9% (active) in experiment [5] (at 50.0 µM); 22% in experiment [6] (setting [7]); 86% (active) in experiment [6] (setting [8]); 81.6% (active) in experiment [6] (at 50.0 µM).
Take `CC(=O)Nc1ccc2c(c1)/C(=N/O)c1ccccc1-2`: the growth inhibition was -5% in experiment [1] (setting [7]); 76% (active) in experiment [1] (setting [8]); 67.2% in experiment [1] (at 50.0 µM); -11% in experiment [2] (setting [7]); 90% (active) in experiment [2] (setting [8]); 42% in experiment [2] (at 50.0 µM). Also, the growth inhibition in experiment [3] (setting [7]) was -1%; in experiment [3] (setting [8]), 89% (active); in experiment [3] (at 50.0 µM), 74.9% (active); in experiment [4] (setting [7]), -11%; in experiment [4] (setting [8]), 56%; in experiment [4] (at 50.0 µM), 64.5%. Besides, the growth inhibition in experiment [5] (setting [7]) was -3%; in experiment [5] (setting [8]), 77% (active); in experiment [5] (at 50.0 µM), 72.4% (active); in experiment [6] (setting [7]), 17%; in experiment [6] (setting [8]), 92% (active); in experiment [6] (at 50.0 µM), 77.3% (active).
`Cc1ccc(C2SCc3nc4ccccc4n32)cc1` (configuration not stated): the growth inhibition is -4% in experiment [1] (setting [7]); 51% in experiment [1] (setting [8]); 31.2% in experiment [1] (at 50.0 µM); -38% in experiment [2] (setting [7]); 39% in experiment [2] (setting [8]); 20.8% in experiment [2] (at 50.0 µM). Moreover, the growth inhibition in experiment [3] (setting [7]) was -26%; in experiment [3] (setting [8]), 57%; in experiment [3] (at 50.0 µM) it was 49.1%; in experiment [4] (setting [7]), 2%; in experiment [4] (setting [8]) it was 46%; in experiment [4] (at 50.0 µM), 34%. For the same compound, the growth inhibition in experiment [5] (setting [7]) is -2%; in experiment [5] (setting [8]), 93% (active); in experiment [5] (at 50.0 µM), 70.4% (active); in experiment [6] (setting [7]) it was 13%; in experiment [6] (setting [8]), 86% (active); in experiment [6] (at 50.0 µM) it was 48.9%.
For `COc1ccc(C2COc3cc(O)c(O)cc3C2)cc1` (configuration not stated), the growth inhibition in experiment [1] (setting [7]) was 95% (active); in experiment [1] (setting [8]) it was 99% (active); in experiment [1] (at 50.0 µM), 99.6% (active); in experiment [2] (setting [7]), 95% (active); in experiment [2] (setting [8]), 99% (active); in experiment [2] (at 50.0 µM), 99.6% (active). The growth inhibition in experiment [3] (setting [7]) is 93% (active); in experiment [3] (setting [8]), 99% (active); in experiment [3] (at 50.0 µM), 99.8% (active); in experiment [4] (setting [7]), 46%; in experiment [4] (setting [8]), 99% (active); in experiment [4] (at 50.0 µM), 99.6% (active). Further, the growth inhibition in experiment [5] (setting [7]) was 98% (active); in experiment [5] (setting [8]) it was 99% (active); in experiment [5] (at 50.0 µM), 99.6% (active); in experiment [6] (setting [7]) it was 99% (active); in experiment [6] (setting [8]), 99% (active); in experiment [6] (at 50.0 µM), 98.2% (active).
`O=C1C=C(Br)C(=O)C(Br)=C1`: the growth inhibition was 25% in experiment [1] (setting [7]); 99% (active) in experiment [1] (setting [8]); 93.8% (active) in experiment [1] (at 50.0 µM); 21% in experiment [2] (setting [7]); 99% (active) in experiment [2] (setting [8]); 99.6% (active) in experiment [2] (at 50.0 µM). Moreover, the growth inhibition in experiment [3] (setting [7]) was 13%; in experiment [3] (setting [8]), 98% (active); in experiment [3] (at 50.0 µM), 99.3% (active); in experiment [4] (setting [7]), 28%; in experiment [4] (setting [8]), 86% (active); in experiment [4] (at 50.0 µM), 25.7%. For the same compound, the growth inhibition was 31% in experiment [5] (setting [7]); 99% (active) in experiment [5] (setting [8]); 94.2% (active) in experiment [5] (at 50.0 µM); 40% in experiment [6] (setting [7]); 99% (active) in experiment [6] (setting [8]); 97.5% (active) in experiment [6] (at 50.0 µM).
With `O=C(O)c1cc2cc3ccccc3cc2cc1O`, the growth inhibition in experiment [1] (setting [7]) was -1%; in experiment [1] (setting [8]), 32%; in experiment [1] (at 50.0 µM) it was 73.3% (active); in experiment [2] (setting [7]), 2%; in experiment [2] (setting [8]), 34%; in experiment [2] (at 50.0 µM), 57.2%. In addition, the growth inhibition in experiment [3] (setting [7]) was 3%; in experiment [3] (setting [8]), 36%; in experiment [3] (at 50.0 µM), 81% (active); in experiment [4] (setting [7]), -1%; in experiment [4] (setting [8]), 14%; in experiment [4] (at 50.0 µM), 55.2%. Further, the growth inhibition was 0% in experiment [5] (setting [7]); 22% in experiment [5] (setting [8]); 51.2% in experiment [5] (at 50.0 µM); -1% in experiment [6] (setting [7]); 27% in experiment [6] (setting [8]); 64.7% in experiment [6] (at 50.0 µM).
Consider `Cc1cc(O)c2c(c1)C(=O)c1c(c(O)cc(O)c1-c1c(O)cc(O)c3c1C(=O)c1cc(C)cc(O)c1C3=O)C2=O`, for which the growth inhibition in experiment [1] (setting [7]) was 14%; in experiment [1] (setting [8]), 60%; in experiment [1] (at 50.0 µM) it was 64.8%; in experiment [2] (setting [7]), 29%; in experiment [2] (setting [8]) it was 70% (active); in experiment [2] (at 50.0 µM), 70.3% (active). Moreover, the growth inhibition in experiment [3] (setting [7]) is 8%; in experiment [3] (setting [8]) it was 64%; in experiment [3] (at 50.0 µM), 69.8%; in experiment [4] (setting [7]) it was 27%; in experiment [4] (setting [8]), 79% (active); in experiment [4] (at 50.0 µM), 58.1%. The growth inhibition in experiment [5] (setting [7]) is 17%; in experiment [5] (setting [8]) it was 69%; in experiment [5] (at 50.0 µM), 63.7%; in experiment [6] (setting [7]), -8%; in experiment [6] (setting [8]) it was 80% (active); in experiment [6] (at 50.0 µM), 59.1%.
In the case of `O=C1C2(Cl)C(Cl)=C(Cl)C1(Cl)C1(Cl)C(Cl)=C(Cl)C(=O)C21Cl` (configuration not stated), the growth inhibition in experiment [1] (setting [7]) was 55%; in experiment [1] (setting [8]), 88% (active); in experiment [1] (at 50.0 µM), 98.2% (active); in experiment [2] (setting [7]) it was 45%; in experiment [2] (setting [8]), 92% (active); in experiment [2] (at 50.0 µM), 54.2%. Further, the growth inhibition in experiment [3] (setting [7]) was 45%; in experiment [3] (setting [8]), 92% (active); in experiment [3] (at 50.0 µM), 39.8%; in experiment [4] (setting [7]), 19%; in experiment [4] (setting [8]), 89% (active); in experiment [4] (at 50.0 µM), 76.4% (active). Also, the growth inhibition in experiment [5] (setting [7]) is 21%; in experiment [5] (setting [8]) it was 92% (active); in experiment [5] (at 50.0 µM) it was 28.4%; in experiment [6] (setting [7]), 66%; in experiment [6] (setting [8]), 90% (active); in experiment [6] (at 50.0 µM), 61.2%.
As to `C[n+]1c(-c2ccc(/C=C/C=N\NC(=O)c3ccc(C(=O)N/N=C\C=C\c4ccc(-c5cn6ccccc6[n+]5C)cc4)cc3)cc2)cn2ccccc21`, the growth inhibition was 18% in experiment [1] (setting [7]); 98% (active) in experiment [1] (setting [8]); 96.1% (active) in experiment [1] (at 50.0 µM); 5% in experiment [2] (setting [7]); 97% (active) in experiment [2] (setting [8]); 96.8% (active) in experiment [2] (at 50.0 µM). For the same compound, the growth inhibition in experiment [3] (setting [7]) is 16%; in experiment [3] (setting [8]), 98% (active); in experiment [3] (at 50.0 µM), 96.8% (active); in experiment [4] (setting [7]) it was 22%; in experiment [4] (setting [8]) it was 97% (active); in experiment [4] (at 50.0 µM), 96.3% (active). For the same compound, the growth inhibition in experiment [5] (setting [7]) is 36%; in experiment [5] (setting [8]), 97% (active); in experiment [5] (at 50.0 µM) it was 95.5% (active); in experiment [6] (setting [7]) it was 21%; in experiment [6] (setting [8]) it was 97% (active); in experiment [6] (at 50.0 µM), 96.8% (active).
